Laboratory results as given in PubChem BioAssay (Tox21).
Results filed as inconclusive are left out. Entries that show only a call come without a potency. The source made the active and inactive calls. Calls come from the whole dose curve; as a rule, active = well fitted inhibition curve with a large enough effect in the signal ratio in the repeat runs (not every such curve was filed as active); inconclusive = weak or mixed curves, or effect the other way; inactive = no such curve, though single readings can be large or run the other way; the % refers to the signal ratio. Positions of bridges follow the written chain, without caps; N, C: chain ends. Non-standard residues stand in square brackets, D forms with d. Residues, ends and D or L forms follow the SMILES beside them. ξ: configuration not given here. *: point of attachment. d(aThr) = C[C@@H](O)[C@@H](N)C(=O)O; ξThr(3R) = C[C@@H](O)C(N)C(=O)O; X3 = CC[C@@H](C)CCCCC(=O)*; dDab = NCC[C@@H](N)C(=O)O; Orn = NCCC[C@H](N)C(=O)O; Mpa = O=C(O)CCS

molecular target: Glucocorticoid receptor (Homo sapiens) (UniProt P04150); test: qHTS assay to identify small molecule antagonists of the glucocorticoid receptor (GR) signaling pathway (AID 720692); settings: GR-bla HeLa, beta-lactamase FRET ratio, dexamethasone-stimulated, 18 h; series mostly up to 58.5 µM
Source text: U.S. Tox21 Program National Center for Advancing Translational Sciences [NCATS] NIH Chemical Genomics Center [NCGC] U.S. Environmental Protection Agency [EPA] National Institutes of Environmental Health Sciences [NIEHS] National Toxicology Program [NTP] U.S. Food and Drug Administration [FDA] Tox21 Assay Overview: The Glucocorticoid receptor (GR) is one of the members of the nuclear receptor family of ligand-dependent transcription factors. GR plays a critical role in carbohydrate, protein and lipid metabolisms and programmed cell death. CellSensor GR-bla HeLa cell line (Invitrogen) contains a beta-lactamase reporter gene under the control of the glucocorticoid response element stably integrated into HeLa cells, a cervical cancer cell line that expresses glucocorticoid receptor. The activation of the reporter gene under culture conditions can be detected by fluorescence intensity. This cell line has been used to screen the Tox21 10K compound library and to identify the compounds that inhibit the GR signaling.
Tox21 Assay Protocol Summary: The GR-bla HeLa cells were dispensed at 1500 cells/5 ul/well in 1536-well black wall/clear bottom plates using a Multidrop Combi (ThermoFisher Scientific, Waltham, MA) dispenser. After the assay plates were incubated at a 37 C/5% CO2 incubator for 4 hours, 23 nL of compounds dissolved in DMSO, positive controls or DMSO only was transferred to the assay plate by a pintool station (Kalypsys, San Diego, CA), followed by addition of 1 uL of dexamethasone (5 nM, final concentration in the well). The plates were incubated at 37 C for 18 hours. After 1 uL of LiveBLAzerTM B/G FRET substrate was added using a Flying Reagent Dispenser (Aurora Discovery, San Diego, CA), the plates were incubated at room temperature for 2 hours, and fluorescence intensity was measured by an Envision plate reader (PerkinElmer, Shelton, CT).
Potency is the fitted concentration of half-maximal effect.

Sequence of Glucocorticoid receptor (Homo sapiens) (P04150 whole entry, looked up): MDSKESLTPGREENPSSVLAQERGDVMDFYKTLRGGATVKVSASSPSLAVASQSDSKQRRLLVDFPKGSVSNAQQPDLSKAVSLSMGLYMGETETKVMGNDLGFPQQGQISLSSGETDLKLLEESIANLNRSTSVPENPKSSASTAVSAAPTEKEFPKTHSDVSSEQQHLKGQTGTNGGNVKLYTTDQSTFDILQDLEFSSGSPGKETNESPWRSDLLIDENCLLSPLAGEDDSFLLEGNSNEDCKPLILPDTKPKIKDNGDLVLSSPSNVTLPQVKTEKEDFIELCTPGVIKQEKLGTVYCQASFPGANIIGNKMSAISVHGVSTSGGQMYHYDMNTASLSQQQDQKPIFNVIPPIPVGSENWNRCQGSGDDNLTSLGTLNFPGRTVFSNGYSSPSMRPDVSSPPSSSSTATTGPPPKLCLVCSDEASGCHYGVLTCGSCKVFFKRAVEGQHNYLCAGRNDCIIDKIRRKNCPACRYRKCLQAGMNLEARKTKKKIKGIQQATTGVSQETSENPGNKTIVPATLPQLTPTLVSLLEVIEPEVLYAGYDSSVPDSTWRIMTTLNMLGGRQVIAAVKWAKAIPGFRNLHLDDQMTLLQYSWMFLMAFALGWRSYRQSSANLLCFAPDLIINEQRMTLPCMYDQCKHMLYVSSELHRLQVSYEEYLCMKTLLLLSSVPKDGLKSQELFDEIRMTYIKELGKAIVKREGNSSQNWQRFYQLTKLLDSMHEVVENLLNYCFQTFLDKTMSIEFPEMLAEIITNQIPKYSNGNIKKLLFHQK

Row | Structure (SMILES) | Potency
1 | COCC(=O)Nc1cc(Sc2ccccc2)ccc1N=C(NC(=O)OC)NC(=O)OC | inactive
2 | CC1(C)S[C@@H]2[C@H](NC(=O)C(C(=O)O)c3ccsc3)C(=O)N2[C@H]1C(=O)O (stereo not given in full) | inactive
3 | O=C(Nc1ccc(/C=C/c2ccc(NC(=O)c3cc(S(=O)(=O)O)c4cccnc4c3O)cc2S(=O)(=O)O)c(S(=O)(=O)O)c1)c1cc(S(=O)(=O)O)c2cccnc2c1O | inactive
4 | CCCCC(=O)N(Cc1ccc(-c2ccccc2-c2nn[nH]n2)cc1)[C@@H](C(=O)O)C(C)C | inactive
5 | FC(F)(F)C(F)(F)C(F)(F)C(F)(F)C(F)(F)C(F)(F)F | inactive
6 | COc1cc(C[C@@H]2NCCc3cc(O)c(O)cc32)cc(OC)c1OC | inactive
7 | CCCc1ccc(C(=O)O)cc1 | inactive
8 | C[N+]1(C)[C@@H]2CC(OC(=O)C(O)(c3cccs3)c3cccs3)C[C@H]1[C@@H]1O[C@@H]12 (stereo not given in full) | inactive
9 | COC1=C(C(=O)O)N2C(=O)[C@@H](NC(=O)[C@H](N)C3=CCC=CC3)[C@H]2SC1 | inactive
10 | COC(=O)C1=C(C)NC(C)=C(C(=O)O[C@H]2CCN(Cc3ccccc3)C2)[C@H]1c1cccc([N+](=O)[O-])c1 | 23.9 µM (active)
11 | C[C@]12CC[C@@H]3c4ccc(OC(=O)c5ccccc5)cc4CC[C@H]3[C@@H]1CC[C@@H]2O | 6.01 µM (active)
12 | O=C(OCCO)c1ccccc1O | inactive
13 | CC1=C[C@H](O)CC(C)(C)[C@H]1/C=C/C(C)=C/C=C/C(C)=C/C=C/C=C(C)/C=C/C=C(C)/C=C/C1=C(C)C[C@@H](O)CC1(C)C | 23.9 µM (active)
14 | CCCCCCCCCCCCCCCC(=O)O[C@@H]1[C@@H](O)[C@@H](O)[C@@H]([C@H](NC(=O)[C@@H]2C[C@@H](CCC)CN2C)[C@H](C)Cl)O[C@@H]1SC | inactive
15 | O=C(O)c1nc(=O)[nH]c(=O)[nH]1 | inactive
16 | CC[C@@H](C)CCCCC(=O)N[C@H](CCN)C(=O)N[C@@H](C(=O)N[C@H](CCN)C(=O)N[C@@H]1CCNC(=O)C([C@@H](C)O)NC(=O)[C@@H](CCN)NC(=O)[C@@H](CCN)NC(=O)[C@@H](CC(C)C)NC(=O)[C@@H](Cc2ccccc2)NC(=O)[C@@H](CCN)NC1=O)[C@@H](C)O (stereo partly drawn) (X3-[dDab][d(aThr)][dDab][dDab][dDab][dF][dL][dDab][dDab][ξThr(3R)]; lactam 4-C) | inactive
17 | CCOc1ccc(C[C@H]2NC(=O)CCSSC[C@@H](C(=O)N3CCC[C@H]3C(=O)N[C@@H](CCCN)C(=O)NCC(N)=O)NC(=O)[C@H](CC(N)=O)NC(=O)[C@H]([C@@H](C)O)NC(=O)[C@H]([C@@H](C)CC)NC2=O)cc1 ([Mpa][dY](Et)ITNCP[Orn]G-NH2; disulfide 1-6) | inactive
18 | Nc1ncnc2c1ncn2CCOCP(=O)(O)O | inactive
19 | C[C@H](CSC(=O)c1ccccc1)C(=O)N1C[C@@H](Sc2ccccc2)C[C@H]1C(=O)O | inactive
20 | O=C1CCC(=O)N1CO | inactive

Row | Structure (SMILES) | Potency
21 | CCCOc1cc(N)ccc1C(=O)OCCN(CC)CC | inactive
22 | Cc1cccc(C)c1N(CCCc1cccnc1)C(=O)C(C)N (stereo not given) | inactive
23 | NCCCC[C@H](N)C(=O)O | inactive
24 | O=C1NCCN1c1ncc([N+](=O)[O-])s1 | inactive
25 | CCOC(=O)[C@H](CCc1ccccc1)N[C@@H](C)C(=O)N1CC2(C[C@H]1C(=O)O)SCCS2 | inactive
26 | CC(C)(CO)[C@@H](O)C(=O)NCCCC(=O)O | inactive
27 | c1ccc2cc(C3=NCCN3)ccc2c1 | inactive
28 | C=CCCCCCCCCC(=O)OC | inactive
29 | O=C(Cn1c(=O)sc2ccc(Cl)cc21)N1CCN(CCO)CC1 | inactive
30 | N#Cc1ccc2c(c1)N(CCCN1CCC(O)CC1)c1ccccc1S2 | inactive
31 | C#CCOc1ccc2c(C)cc(=O)oc2c1 | inactive
32 | OC[C@@H](O)C(O)[C@H](O)CO | inactive
33 | COc1ccc(CCNC[C@H](O)c2ccc(O)cc2)cc1OC | inactive
34 | C[C@]12CC[C@@H]3c4ccc(OS(=O)(=O)O)cc4CC[C@H]3[C@@H]1CCC2=O | inactive
35 | CC(C)(S)[C@@H](N)C(=O)O | inactive
36 | CO[C@H]1C=CO[C@@]2(C)Oc3c(C)c(O)c4c(O)c(c(/C=N/N5CCN(C6CCCC6)CC5)c(O)c4c3C2=O)NC(=O)/C(C)=C\C=C[C@H](C)[C@H](O)[C@@H](C)[C@@H](O)[C@@H](C)[C@H](OC(C)=O)[C@@H]1C | 21.3 µM (active)
37 | O=C(O)C1=C(CSc2nnnn2CS(=O)(=O)O)CS[C@@H]2[C@H](NC(=O)[C@H](O)c3ccccc3)C(=O)N12 | inactive
38 | CCCC(CCC)C(N)=O | inactive
39 | CC(C)CN(C[C@@H](O)[C@H](Cc1ccccc1)NC(=O)O[C@@H]1CCOC1)S(=O)(=O)c1ccc(N)cc1 | inactive
40 | O=S(=O)(O)c1cc(O)c2c(N=Nc3ccc(Nc4ccccc4)c4c(S(=O)(=O)O)cccc34)cc(S(=O)(=O)O)cc2c1 | inactive
